The text below walks through data of PubChem BioAssay (NCI).

Among the test systems are SK-MEL-2 melanoma; EKVX NSCLC; SN12C renal; UO-31 renal; TK-10 renal; ACHN renal; CAKI-1 renal; A498 renal; CCRF-CEM leukemia; MOLT-4 leukemia.
What all share (assay): NCI-60 one-dose screen, 48 h (100 = growth as untreated, 0 = no growth, -100 = all killed)
Holding throughout (conditions): 10 µM unless noted

Several values for one entry are separate records, joined by “and”; a condition that tells them apart may be missing. Equal entries are not always repeated. About 83,000 compounds went through this panel and 20% of them were active in at least one assay; those are over-represented in the sample as a whole.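 Single-dose data. Exposure time 48 hours. Values below 10 considered active.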 Activity calls are given as the source filed them.

On to `N#CC1=C(c2ccco2)Nc2c(c(-c3ccccc3)nn2-c2ccccc2)C12C(=O)Nc1ccc(Cl)cc12` (stereo not given), for which the growth is 80.2% (inactive) with SK-MEL-2 melanoma; 24.2% (inactive) in the assay with EKVX NSCLC; -44.4% (active) with SN12C renal; 43.1% (inactive) with UO-31 renal; -15.4% (active) in the assay with TK-10 renal; 8.94% (active) with ACHN renal. For the same molecule, the growth is 33% (inactive) with CAKI-1 renal, 135% (inactive) in the assay with A498 renal, 25% (inactive) with CCRF-CEM leukemia and 34.8% (inactive) with MOLT-4 leukemia.

Consider `O=C(c1cc2cc(OCCCN3CCC3)ccc2[nH]1)N1C[C@@H](CCl)c2c1cc(OCc1ccccc1)c1ccccc21`, for which the growth is -93.4% (active) with SK-MEL-2 melanoma; -46% (active) with EKVX NSCLC; -40.1% (active) in the assay on SN12C renal; -84.6% (active) with UO-31 renal; -3.9% (active) with TK-10 renal; -96.8% (active) in the assay on ACHN renal. Further, the growth with CAKI-1 renal is -84.6% (active); in the assay on A498 renal, -25.3% (active); in the assay on CCRF-CEM leukemia, -18.2% (active); in the assay with MOLT-4 leukemia, -15.4% (active).

Consider `O=C1Nc2cc(-c3ccc(NS(=O)(=O)c4ccc([N+](=O)[O-])cc4)cc3)ccc2/C1=C/c1ccc[nH]1`, for which the growth with SK-MEL-2 melanoma was 13.9% (inactive); in the assay on EKVX NSCLC, 3.18% (active); in the assay on SN12C renal, -17.7% (active); in the assay on UO-31 renal, 34.9% (inactive); in the assay with TK-10 renal, -2.87% (active); in the assay on ACHN renal, -62.5% (active). In addition, the growth in the assay with CAKI-1 renal is -17.4% (active); in the assay on A498 renal, -33.6% (active); with CCRF-CEM leukemia it was 27.5% (inactive); with MOLT-4 leukemia, 15.8% (inactive).

Take `CC(=O)Nc1cccc(-n2c(COc3ccc(I)cc3)nc3ccccc32)c1`: the growth in the assay on SK-MEL-2 melanoma was 82.8% (inactive) and 118% (inactive); in the assay on EKVX NSCLC, 86% (inactive) and 102% (inactive); in the assay with SN12C renal, 95.7% (inactive) and 111% (inactive); in the assay with UO-31 renal, -67.3% (active) and 90% (inactive); in the assay with TK-10 renal it was 102% (inactive) and 104% (inactive); in the assay with ACHN renal, -78.2% (active) and 116% (inactive). Moreover, the growth in the assay on CAKI-1 renal was 56.7% (inactive) and 105% (inactive); with A498 renal it was 114% (inactive) and 136% (inactive); in the assay with CCRF-CEM leukemia it was 90.4% (inactive) and 96.2% (inactive); in the assay on MOLT-4 leukemia it was 83.6% (inactive) and 102% (inactive).

As for `O=C(Nc1ccc(-c2ccc3c(c2)NC(=O)/C3=C\c2ccc[nH]2)cc1)Nc1cccc(Cl)c1`, the growth with SK-MEL-2 melanoma is -52.8% (active); with EKVX NSCLC, -19.6% (active); with SN12C renal, 40.7% (inactive); in the assay with UO-31 renal it was 10.5% (inactive); with TK-10 renal it was -12.1% (active); in the assay with ACHN renal, -19.6% (active). The growth in the assay with CAKI-1 renal was -14.9% (active); in the assay with A498 renal, 21.6% (inactive); in the assay on CCRF-CEM leukemia, 13.7% (inactive); with MOLT-4 leukemia, 5.1% (active).

`O=C(Nc1nc2ccc([N+](=O)[O-])cc2s1)Nc1ccc(Cl)cc1Cl`: the growth in the assay on SK-MEL-2 melanoma is 65% (inactive); in the assay on EKVX NSCLC, 40.7% (inactive); with SN12C renal, 29.4% (inactive); in the assay on UO-31 renal, 59.8% (inactive); in the assay on TK-10 renal, 40.9% (inactive); in the assay on ACHN renal, 37.3% (inactive). For the same molecule, the growth is 57.2% (inactive) in the assay with CAKI-1 renal, -0.785% (active) in the assay on A498 renal, 42.1% (inactive) in the assay with CCRF-CEM leukemia and 33.9% (inactive) with MOLT-4 leukemia.

As for `Cc1ccc(C2CC(c3ccc(NC(=O)Nc4ccccc4)cc3)=NN2c2ccc(S(N)(=O)=O)cc2)cc1` (stereo not given), the growth with SK-MEL-2 melanoma is -81.7% (active); in the assay on EKVX NSCLC it was -95.1% (active); with SN12C renal, -91.6% (active); in the assay on UO-31 renal, -100% (active); in the assay with TK-10 renal, -81.4% (active); in the assay with ACHN renal, -100% (active). In addition, the growth in the assay on CAKI-1 renal is -98.2% (active); in the assay with A498 renal, -93% (active); with CCRF-CEM leukemia it was -17.7% (active); in the assay on MOLT-4 leukemia it was -27.8% (active).

Regarding `C/C(=N/O)c1ccc(NC(=O)CSc2nnc(-c3ccc4nc(-c5ccc(Cl)cc5)[nH]c4c3)o2)cc1`, the growth with SK-MEL-2 melanoma was 65.1% (inactive); with EKVX NSCLC, 99.8% (inactive); in the assay on SN12C renal it was 28.8% (inactive); with UO-31 renal, 87.7% (inactive); in the assay on TK-10 renal it was 121% (inactive); with ACHN renal, 77.3% (inactive). In addition, the growth in the assay with CAKI-1 renal was 97% (inactive); in the assay with A498 renal it was 158% (inactive); in the assay with CCRF-CEM leukemia, 32.5% (inactive); in the assay with MOLT-4 leukemia, 19.6% (inactive).

In the case of `Cn1cc(-c2cc(N)n3nc(-c4c[nH]c5ccccc45)cc3n2)c2cc(Br)ccc21`, the growth is -65.4% (active) in the assay on SK-MEL-2 melanoma; -86.5% (active) in the assay with EKVX NSCLC; -78.8% (active) in the assay on SN12C renal; -82.3% (active) in the assay with UO-31 renal; -94.6% (active) in the assay on TK-10 renal; -87.7% (active) with ACHN renal. Further, the growth in the assay on CAKI-1 renal is -87.3% (active); in the assay with A498 renal, -92.5% (active); with CCRF-CEM leukemia, -22.9% (active); with MOLT-4 leukemia it was 7.68% (active).

On to `O=c1[nH]c2ccccc2cc1CSc1ccccc1Nc1nccc(-c2ccc3c(c2)OCO3)n1`, for which the growth is 96.7% (inactive) with SK-MEL-2 melanoma; 86.6% (inactive) in the assay with EKVX NSCLC; 57% (inactive) with SN12C renal; 77.6% (inactive) in the assay on UO-31 renal; 107% (inactive) in the assay on TK-10 renal; 51.6% (inactive) in the assay on ACHN renal. Also, the growth is 16% (inactive) in the assay on CAKI-1 renal, 126% (inactive) with A498 renal, 101% (inactive) with CCRF-CEM leukemia and 93.6% (inactive) in the assay on MOLT-4 leukemia.

Consider `COc1cc(C2CC(c3ccc(F)cc3)=Nc3c(N)nc(N)nc3N2)ccc1Oc1nc(Nc2ccc(F)cc2)nc(N(C)C)n1` (stereo not given), for which the growth with SK-MEL-2 melanoma was 19.2% (inactive); in the assay with EKVX NSCLC, 56.4% (inactive); in the assay with SN12C renal, 79.7% (inactive); with UO-31 renal, 48% (inactive); in the assay with TK-10 renal, 88.7% (inactive); in the assay on ACHN renal, 51.4% (inactive). In addition, the growth in the assay with CAKI-1 renal is 40.5% (inactive); in the assay with A498 renal, 74% (inactive); in the assay on CCRF-CEM leukemia it was 44.2% (inactive); with MOLT-4 leukemia, 1.16% (active).

As for `COc1cc(C2CC(c3ccc(Cl)cc3)=Nc3c(N)nc(N)nc3N2)ccc1Oc1nc(Nc2ccc(F)cc2)nc(N(C)C)n1` (stereo not given), the growth in the assay with SK-MEL-2 melanoma was 64.1% (inactive); in the assay on EKVX NSCLC, 49.6% (inactive); in the assay on SN12C renal, 55.6% (inactive); in the assay with UO-31 renal it was 34.6% (inactive); in the assay on TK-10 renal, 72.1% (inactive); in the assay with ACHN renal it was 62.3% (inactive). Also, the growth in the assay on CAKI-1 renal is 35.3% (inactive); with A498 renal, 59.5% (inactive); in the assay with CCRF-CEM leukemia it was 47% (inactive); in the assay with MOLT-4 leukemia, -8.16% (active).

`Cc1ccccc1NC(=O)c1cccc(NC(=O)CCl)c1`: the growth was 92.9% (inactive) in the assay with SK-MEL-2 melanoma; 97% (inactive) in the assay with EKVX NSCLC; 15.4% (inactive) in the assay with SN12C renal; 71.3% (inactive) with UO-31 renal; 88.2% (inactive) with TK-10 renal; 22.8% (inactive) in the assay on ACHN renal. Moreover, the growth in the assay on CAKI-1 renal is 74.5% (inactive); in the assay with A498 renal, 105% (inactive); in the assay with CCRF-CEM leukemia, 8.03% (active); in the assay with MOLT-4 leukemia, 29.7% (inactive).
